Yp Topo-I inh – Y. pestis Topo-I inhibition via cleavage products. Y. pestis Topo-I cleavage product accumulation, plate reader. activity, % at 10 µM. 0.064% of 360,000 active; in the data active = activity above about 50%, passing the limit was not always enough
RN4220 kill – S. aureus RN4220 growth inhibition; OD600, 16 h; inhibition, % (concentration not given with the values); 0.33% of 330,000 active; AID 1259311; in the data active = inhibition above about 85%;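 also: plate controls were untreated cells for no effect and reference antibiotic for full effect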
PfHsp40 yeast – rescue of PfHsp40-mediated yeast toxicity. growth rescue, % at 12.5 µM. AID 504582. S. cerevisiae expressing PfHsp40, growth rescue, ATP luminescence. 0.68% of 340,000 active; in the data active = growth rescue above about 28%, passing the limit was not always enough;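 also: yeast W303a lacking pdr1 and pdr3 grown in galactose medium; growth measured after three days at 30 °C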
PrP 5UTR inh – inhibition of PrP 5' UTR reporter expression; cell-based PrP 5' UTR mRNA reporter, plate reader; inhibition, % (test concentration not listed); 0.35% of 340,000 active; AID 488862; in the data active = inhibition above about 52%; also: 0 = median of the neutral control wells
Sa ugtP lethal – compounds lethal to S. aureus RN4220 ugtP deletion mutant. OD600 growth, 16 h. growth inhibition, % (test concentration not listed). 0.54% of 330,000 active. AID 1259309; in the data active = growth inhibition above about 68%;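 also: plate controls were untreated wells for no effect and antibiotic for full effect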
BJeLR lethal – BJeLR cell viability loss. AID 1554. inhibition, % (no concentration beside the values). 0.17% of 300,000 active. BJeLR (HRASV12) viability, CellTiter-Glo ATP luminescence, 48 h; in the data active = inhibition above about 50%
Numbers without * were called inactive; ? = inconclusive; / = not tested or not shown; + = active, no number; ! = not confirmed by another sample. The list is not random: actives were taken first. Their share in the collection is about 1.4%.

SMILES	Yp Topo-I inh	RN4220 kill	PfHsp40 yeast	PrP 5UTR inh	Sa ugtP lethal	BJeLR lethal
CN(C)c1ccc(/C=C/C=C/c2sc3ccccc3[n+]2C)cc1	-20	/	126*	-28	/	59*
Cc1ccc(-n2nnnc2C(Cl)c2nnnn2-c2ccc(C)cc2)cc1	-5	97*	?	-4	99*	2
Oc1c(I)cc(Cl)c2cccnc12	-1	99*	246*	27	100*	9
Cc1ccc(CSc2nc3c(c(N(C)C)n2)CCCC3)cc1	59*	5	1	-20	-11	-3
CCN1/C(=C/c2ccc3cc(C)ccc3[n+]2CC)Sc2cc(C)ccc21	-3	100*	-3	24	100*	/
Nc1ccc(C(=O)OCC(=O)N2CCOCC2)cc1[N+](=O)[O-]	-4	2	47*	-69	-8	0
CC(C)(C)NN=C1CC(c2ccccc2)Oc2ccccc21 (stereo not drawn)	/	-8	/	/	94*	/
Cc1ccc(O)c(-c2cc(-c3ccccc3F)[nH]n2)c1	-11	-20	3	-32	0	-8
Cc1cccc(NC(=S)N/N=C/c2ccc([N+](=O)[O-])s2)c1	-5	/	56*	0	/	2
O=C(CSc1nc2ccccc2s1)N/N=C/c1cc([N+](=O)[O-])ccc1O	-1	/	190*	-20	/	-5
CNC(=O)c1ccc(NC(=O)/C=C/c2cccc(F)c2)cc1	0	3	114*	-32	-4	-4
CCOC(=O)C1C2COc3ccc(Cl)cc3C2N2C(=O)c3ccccc3NC(=O)[C@@]12C (stereo partly drawn)	/	-1	/	/	1	/
C[Se]C[C@@H](N)C(=O)O	2	/	3	-21	/	/
O=C(Nc1nc2ccccc2[nH]1)c1ccc([N+](=O)[O-])cc1	6	2	0	-25	-16	6
O=[N+]([O-])c1cccnc1N1CCC(c2cc(-c3cccc(C(F)(F)F)c3)n[nH]2)CC1	3	8	14	-13	90*	5
CCN1CCN(C(=O)C=CC(=O)O)CC1	/	2	/	/	8	/
c1ccc(-c2cn(CC3CCC(C4CCC(Cn5cc(-c6ccccn6)nn5)O4)O3)nn2)nc1 (stereo not drawn)	/	3	/	/	-2	/
Cc1ccccc1OCCN1CCC(Cc2ccccc2)CC1	23	-5	59*	-14	-14	4
O=C(O)c1ccc(N/N=C/C2=Cc3ccccc3OC2)cc1	4	/	179*	-108	/	12
CCCCOc1c(Br)cc(C=NO)cc1OCC	/	0	/	/	100*	/
OC(Cn1cncn1)c1ccc(Cl)cc1 (stereo not drawn)	-4	5	-1	-24	-7	8
CC(C)(C)OC(=O)CC1CC=CCC(CC(=O)NCCO)C(=O)NC(Cc2c[nH]c3ccccc23)COC1=O (stereo not drawn)	/	5	/	/	-3	/
CCCCCC[n+]1c(-c2ccccc2)csc1Nc1ccccc1	20	0	9	-14	88*	10
Cc1cccc(OCc2nc(C#N)c(NCc3ccc4c(c3)OCO4)o2)c1	37	0	29*	-8	-14	-8
O=C(CSc1ccccc1)NC(=O)NCc1ccccc1	9	2	84*	-7	4	4
SMILES	Yp Topo-I inh	RN4220 kill	PfHsp40 yeast	PrP 5UTR inh	Sa ugtP lethal	BJeLR lethal
Nc1ccn(CC(=O)NC(CO)Cc2c[nH]c3ccccc23)c(=O)n1 (stereo not drawn)	/	7	/	/	0	/
O=C(NC1CC=CCC(CC(=O)N(CCO)Cc2ccccc2)C(=O)NCCOC1=O)OCC1c2ccccc2-c2ccccc21 (stereo not drawn)	/	-5	/	/	-5	/
CC(=O)Nc1cc(C(C)(C)C)c(O)c(C(C)(C)C)c1	-1	7	0	-17	-17	10
O=C(c1ccccc1)c1ccc(Cn2cc(-c3ccccc3)nn2)cc1	42	5	723*	-26	10	13
COC(=O)C1=C(c2cccc(C#N)c2)CC2CCC1N2C(=O)N1CCOCC1 (stereo not drawn)	/	6	/	/	3	/
O=C(/C=C/c1cccc2ccccc12)c1ccncc1	10	12	-2	-14	-3	71*
CC(C(O)c1ccccc1)N(C)C(=O)C(N)Cc1ccccc1 (stereo not drawn)	/	4	/	/	4	/
CCOC(=O)C1C2COc3ccc(Br)cc3C2N2C(=O)CN(Cc3ccc(C)cc3)C(=O)[C@@]12C (stereo partly drawn)	/	5	/	/	-28	/
OCCC1CC(O)C(O)[C@]2(OCc3ccccc32)O1 (stereo partly drawn)	/	4	/	/	6	/
COc1ccccc1NC(=S)NC(=O)/C=C/c1cccs1	-6	90	8	-5	+	3
CCn1cc(C(=O)NCc2ccco2)c(=O)c2cc(S(=O)(=O)N3CC(C)CC(C)C3)ccc21 (stereo not drawn)	3	4	1	-20	18	88*
C=C(C)C(O)CC/C(C)=C/Cc1c(O)ccc(C(=O)/C=C/c2ccc(O)cc2)c1O (stereo not drawn)	-4	99*	?	-3	91*	/
Cc1ccc(NC(=S)NN=Cc2ccc([N+](=O)[O-])s2)cc1	/	46	/	/	72	/
COc1cc2c(cc1OC)C1=NC(=O)CN1C(SCc1ccccc1C)=N2	42	5	1	-14	3	9
CCOC(=O)C1=CCC(c2cc(OC)c(OC)c(OC)c2)N(S(=O)(=O)c2ccc(C)cc2)C1C(=O)OCC (stereo not drawn)	/	9	/	/	-1	/
COc1cc2c(cc1OC)CN(C(=O)c1ccc([N+](=O)[O-])o1)CC2	2	18	63*	9	17	-5
CCOC(=O)Nc1ccc2c(c1)C(=NO)c1ccccc1-2	2	/	207*	-138	/	/
COc1ccc(N2CCN(C(=O)c3ccc(C)cc3)CC2)c([N+](=O)[O-])c1	10	9	33*	-15	6	-3
COc1ccc(-c2[nH]ncc2N=Nc2ccccc2)cc1	6	-13	50*	-42	22	-3
CN(C)c1ccc(/C=C/c2cc[n+](C)c3ccccc23)cc1	-43	/	?	10	/	/
CC(C)C1Nc2c(O)cc(Cl)c([N+](=O)[O-])c2C2C=CCC21 (stereo not drawn)	-8	87*	-1	-17	93*	10
O=C(CC1CC=CCCC(Cc2ccc(F)cc2)C(=O)OCC(Cc2c[nH]c3ccccc23)NC1=O)NCCO (stereo not drawn)	/	5	/	/	2	/
CC(O)C1CCC2C3CCC4CC(O)CC[C@]4(C)C3C(=NO)C[C@]12C (stereo partly drawn)	/	4	/	/	2	/
CCC(=O)NC(c1cc(Cl)c2cccnc2c1O)C1CC1 (stereo not drawn)	6	-6	9	-1	16	/
CCOc1ccc2nc(NC(=S)N(C)C)sc2c1	-4	-1	122*	-40	-2	1

High-throughput results as filed in PubChem BioAssay.
